Laboratory results from PubChem BioAssay AID374 (University of Pittsburgh Molecular Library Screening Center, 2006).
About 100 (0.15%) of roughly 65,000 compounds were called active. Many of the other results were omitted from the sample, so actives are more common in it than they were. Values without a mark were called inactive.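 Rule for the calls: active = inhibition above about 50% (limit read from the data); inconclusive = inhibition over screen mean plus 3 SD, below that limit; inactive = the rest.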

biological target: Dual specificity protein phosphatase 1 (Homo sapiens) (UniProt P28562); test: MKP-1 phosphatase inhibitors, primary screen, biochemical, in vitro (AID 374); details: recombinant MKP-1, OMFP hydrolysis fluorescence; hits give high values;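 compounds tested at a single concentration somewhere between 10 and 100 µM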;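 note: 0% = DMSO max control wells and 100% = wells with enzyme stopped by NaOH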
Sequence (P28562 whole entry, looked up): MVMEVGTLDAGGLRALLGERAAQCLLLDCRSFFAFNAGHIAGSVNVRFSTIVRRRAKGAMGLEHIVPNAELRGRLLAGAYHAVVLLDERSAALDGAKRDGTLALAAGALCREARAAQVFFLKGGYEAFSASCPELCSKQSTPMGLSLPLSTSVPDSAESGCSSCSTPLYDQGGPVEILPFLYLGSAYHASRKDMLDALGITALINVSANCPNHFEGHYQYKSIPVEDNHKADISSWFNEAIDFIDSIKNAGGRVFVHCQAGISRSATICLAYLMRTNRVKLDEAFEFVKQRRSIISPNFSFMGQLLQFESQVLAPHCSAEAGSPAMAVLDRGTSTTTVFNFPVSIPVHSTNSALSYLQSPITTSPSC

| SMILES | inhibition |
| --- | --- |
| CCC(=O)Nc1ccccc1N1CCN(S(C)(=O)=O)CC1 | 6.41% |
| CSC1=N/C(=C\C=C\c2cccs2)C(=O)S1 | -1.19% |
| CCc1nc(C)cn1S(=O)(=O)c1cc(OC)c(C)cc1C | -31.2% |
| Cc1cc(C)c2c(c1)cc(C)c1nnc(SCC(=O)Nc3cc(C)on3)n12 | 8.08% |
| COc1ccc(OC)c(C(=O)c2coc3ccc(OC)cc23)c1 | 3.61% |
| CCOc1cc(-c2conc2N)cc(OCC)c1OCC | 0.9% |
| CCN(CC(=O)NC(C)C)C(=O)CCNC(=O)c1ccc(Cl)cc1 | 24.3% |
| CCCNc1ncnc2sc(C)c(C)c12 | 6.02% |
| Cc1nn(-c2ccccc2)c2c1C(=O)NC(=O)C(C)(C)C2 | -21.3% |
| CCn1c(Cc2ccccc2)nnc1SCc1nc2ccccc2c(=O)[nH]1 | 7.32% |
| CCOc1cccc(NC(=O)C2CCCN(S(=O)(=O)c3ccc(OC)cc3)C2)c1 (centres undefined) | -15.6% |
| CCOC(=O)N1CCN(C(=O)CN(c2ccc(C)c(C)c2)S(=O)(=O)c2ccccc2)CC1 | 12.6% |
| Cc1ccc(C(=O)NCCNS(=O)(=O)c2ccccc2)cc1 | 9.54% |
| COc1cccc(C2/C(=C(/O)c3ccc(F)cc3)C(=O)C(=O)N2CCN(C)C)c1 (centres undefined) | 3.73% |
| Cn1c(=O)c(C(=O)Nc2ncccn2)c(O)c2ccccc21 | 1.1% |
| CCOC(=O)CN1C(=O)C(O)(CC(=O)c2ccccn2)c2ccccc21 (centres undefined) | -1.14% |
| CCCCOC(=O)c1[nH]c(C)c(C(=O)OC)c1C | -26.1% |
| CSC1=NCCN1C(=O)c1ccc(S(=O)(=O)N2CCOCC2)cc1 | -8.44% |
| CCCCCCn1c(CN2CCCCC2)nc2c1c(=O)n(C)c(=O)n2C | 3.15% |
| COC(=O)c1ccc(C2C3=C(Nc4nnnn42)c2ccccc2OC3)cc1 (centres undefined) | -1.69% |
| Cn1c(=O)c2c(nc(OCc3cccnc3)n2Cc2ccccc2)n(C)c1=O | -22.4% |
| N#Cc1nc(Cc2cccc3ccccc23)oc1NCc1ccc2c(c1)OCO2 | -0.11% |
| CC1Cn2c(nnc2-c2cccs2)S1 (centres undefined) | -6.93% |
| Cc1cc(N2C(=O)c3ccc(C(=O)NCc4ccccc4)cc3C2=O)no1 | 6.5% |

| SMILES | inhibition |
| --- | --- |
| Cn1cc(S(=O)(=O)N2CCC(Cc3ccccc3)CC2)c(=O)n(C)c1=O | 13.6% |
| O=C(c1ccco1)N1CCN(CC(=O)N(C2CCCCC2)C2CCS(=O)(=O)C2)CC1 (centres undefined) | 8.56% |
| O=C(CSc1nnc(-c2ccco2)n1-c1ccccc1)NCCc1ccccc1 | -9.86% |
| OC(COc1ccccc1)Cn1cc(Br)cn1 (centres undefined) | -0.2% |
| CCN(CC)S(=O)(=O)c1cccc(C(=O)Nc2cc(C)nn2-c2nc(C)cc(C)n2)c1 | -26.4% |
| Cc1nc(-c2ccc(NC(=O)c3cccs3)cc2)cs1 | -3.52% |
| COc1ccc(S(=O)(=O)N2CCCC(C(=O)Nc3ccc(NC(=O)c4ccccn4)cc3)C2)cc1 (centres undefined) | 32.2% |
| CCCCOc1ccc(C(=O)NCc2ccco2)cc1 | -0.67% |
| Cc1cccc(N)c1SC1CCCCC1O (centres undefined) | -21.7% |
| Cc1ccc(CNC(=O)C2CCCN(S(C)(=O)=O)C2)cc1 (centres undefined) | 4.5% |
| Cc1ccc2c(NC(=O)C3CC3)cccc2n1 | 3.59% |
| Cc1nc2sc(C(c3ccco3)N3CCC4(CC3)OCCO4)c(O)n2n1 (centres undefined) | 4.37% |
| COCCCn1c(CCC(=O)O)ccc1-c1ccc(F)cc1 | 33.1% |
| CCN(CCCNC(=O)C1CCN(S(=O)(=O)c2cnc[nH]2)CC1)c1ccccc1 | -3.93% |
| COc1ccccc1NC(=O)C1=C(C)NC2=C(C(=O)CCC2)C1c1ccc(C)o1 (centres undefined) | 11.7% |
| O=C(NCc1ccco1)c1cc(-c2cccnc2)nc2ccc(Cl)cc12 | 18.9% |
| CC/C(=N\O)C(C)(C)/[N+]([O-])=C/c1ccc(Br)cc1 | 4.53% |
| C=CCn1c(COc2ccccc2F)nnc1SCC(=O)N1CC(=O)Nc2ccccc21 | 2.2% |
| CCOc1ccc(NC(=O)Nc2ccc(N(C)C(C)=O)cc2)cc1 | 6.8% |
| COc1ccc(-c2nnc(SCC(=O)c3ccco3)n2-c2ccccc2)cc1 | 1.42% |
| CCOc1ccc(OCc2ccc(C(=O)Nc3cccc(C)n3)o2)cc1 | -1.14% |
| Cn1c(C(=O)N2CCC(C(N)=O)CC2)cc2c(=O)n(C)c3ccccc3c21 | 8.99% |
| COc1ccc(C(=O)N(Cc2ccc(N(C)C)cc2)C2CCS(=O)(=O)C2)cc1 (centres undefined) | 0.01% |
| O=C(Nc1c(Cl)cccc1Cl)C1CCC1 | -12.7% |

| SMILES | inhibition |
| --- | --- |
| CC1=NC2(CCCc3c2no[n+]3[O-])N(O)C1(C)C (centres undefined) | 10.4% |
| O=c1cc(CO)oc(CN2CCC(Cc3ccccc3)CC2)c1O | 8.32% |
| CC(=NC1CCN(Cc2ccccc2)CC1)c1c(O)[nH]c(=O)[nH]c1=O | -4.49% |
| COc1ccc(S(=O)(=O)N2CCCC2)c(C)c1C | 2.42% |
| CC(C)Cn1c(CCC(=O)O)ccc1-c1cccs1 | -3.65% |
| O=C(Nc1cccnc1)c1noc2c1CCCCC2 | -9.22% |
| COc1ccc(C(c2nnnn2Cc2cccs2)N2CCN(c3ccccc3)CC2)cc1OC (centres undefined) | -17.2% |
| O=C(O)CSCNC(=O)CC12CC3CC(CC(C3)C1)C2 | -17.4% |
| COc1ccccc1C1/C(=C(/O)c2ccc(C)cc2)C(=O)C(=O)N1Cc1ccco1 (centres undefined) | 22.9% |
| CC(C)COC(=O)c1ccc(NC(=O)C2C3C=CC(C3)C2C(=O)O)cc1 (centres undefined) | 23.6% |
| COC(=O)C1=C(C)NC(=O)NC1/C=C/c1ccccc1 (centres undefined) | -8.21% |
| CCCCn1c(SCC(=O)NCC2CCCO2)nc2ccc(N3CCOCC3)cc2c1=O (centres undefined) | 20.6% |
| CCCCNC(=O)CSc1nnc(-c2ccco2)n1C | 93.8% (active) |
| CCOC(=O)N1CCN(CC(=O)c2c(C)[nH]c3ccccc23)CC1 | 1.62% |
| COc1ccc(NC(=O)C2CCCN(S(=O)(=O)c3cccc4cccnc34)C2)cc1OC (centres undefined) | 6.18% |
| COc1ccc2c(CC(=O)Nc3nnc(C4CC4)s3)coc2c1 | 11.4% |
| CC(=O)Nc1ccc(S(=O)(=O)Nc2nc3n(n2)C(c2ccccc2)CC(=O)N3)cc1 (centres undefined) | -6% |
| CCN(CC)P(=O)(C(NC(=O)OC)C(F)(F)C(F)(F)C(F)(F)C(F)F)N(CC)CC (centres undefined) | 32.7% |
| Cn1c(CNC(=O)C(C)(C)C)nc2ccccc21 | 4.69% |
| COc1ccc(NC(=O)c2c(SC)nsc2SC)cc1 | 0.33% |
| CC(=O)Nc1cc2ccc(OC(C)=O)cc2oc1=O | 1.98% |
| COc1ccccc1Nc1nc(N)nc(CN(C)C2CCCCC2)n1 | -2.91% |
| Cc1ccc(C(C(=O)NCc2ccco2)N(CC2CCCO2)C(=O)Cn2nnc3ccccc32)cc1 (centres undefined) | 4.86% |
| Cc1ccc(-n2nc3c(c2NC(=O)c2ccc4c(c2)OCO4)CSC3)c(C)c1 | 28.8% |

| SMILES | inhibition |
| --- | --- |
| O=C(CCS(=O)(=O)Cc1ccccc1F)NCCCN1CCCCC1 | 5.21% |
| COc1cc(Br)cc(/C=N/c2ncn[nH]2)c1O | -1.54% |
| CCOCCCNC(=O)c1c[nH]c2cc(C)ccc2c1=O | 7.4% |
| COc1ccc(OC)c2sc(NC(=O)C3COc4ccccc4O3)nc12 (centres undefined) | 10.2% |
| CC(C)(C)n1c(=O)[nH]c2c(c1=O)CCC2 | 21.8% |
| CN1C(=O)c2ccc(NC(=O)C3CCCCC3)cc2C1=O | 16.2% |
| COc1ccc(-n2c(SCC(=O)NCc3cccs3)nnc2-c2ccoc2C)cc1 | -10% |
| Fc1ccc(OCc2nn3c(Cn4nnc5ccccc54)nnc3s2)cc1 | 17.2% |
| CCCc1[nH]nc2c1C(c1c(C)nn(-c3ccccc3)c1Cl)C(C#N)=C(N)O2 (centres undefined) | -4.58% |
| COC(=O)C1C(=O)CC(C)(O)C(C(=O)OC)C1c1ccc2c(c1)OCO2 (centres undefined) | 4.11% |
| CC1(C)CC(=O)C=C(NCCCN2CCCC2=O)C1 | -21.7% |
| COC(=O)C1=C(C)NC2=C(C(=O)c3ccccc32)C1c1ccc(-c2ccc(C(=O)O)cc2)o1 (centres undefined) | 56% (active) |
| Nc1ncc(-c2cc3ccccc3oc2=O)s1 | -7.46% |
| COCCOC(=O)C1=C(C)NC(=O)NC1c1ccc(Cl)cc1 (centres undefined) | 5.89% |
| O=C(Nc1ccccc1)N(Cc1cccnc1)Cc1ccco1 | 19.6% |
| COc1cccc(CN2C(=O)CCC2(C)C(=O)NC2CCCCCC2)c1 (centres undefined) | 10.3% |
| C[C@H](NC(=O)OC(C)(C)C)c1nnc(SCC(=O)Nc2ccc(Br)cc2)o1 | 13% |
| CCOC(=O)Cn1c(=O)oc2cc(S(=O)(=O)NCC3CCCO3)ccc21 (centres undefined) | -10.8% |
| Cc1ccc(Nc2nc(CSc3nnnn3-c3ccccc3)cc(=O)[nH]2)cc1 | 53.9% (active) |
| CCc1ccc(NC(=O)CSc2nc3ccccc3c(=O)n2CCN2CCOCC2)cc1 | 52.5% (active) |
| Cn1cccc1C(=O)NC(=O)COC(=O)Cc1coc2ccc3ccccc3c12 | 31.4% |
| CCc1ccccc1N(CC(=O)NCCSCc1ccco1)S(C)(=O)=O | -0.33% |
